High-throughput results (PubChem)
Pf Dd2 growth – qHTS Primary assay for Inhibitors of Plasmodium falciparum Dd2 growth in vitro; P. falciparum Dd2 growth, SYBR Green, 72 h; Potency, µM (series often up to 28.9 µM), usual class: inhibitors; actives 4.3% (n = 120,000); AID 1347417, 2020; active means well fitted inhibition curve with a large enough effect; further: nearly all actives have a fitted effect of over 65% in size
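Readout: SYBR Green fluorescence, 485 nm excitation, 535 nm emission, after ~16 h lysis at 37C. Before that, Dd2-infected red cells (2.5% hematocrit) grew 72 h with compound, 29 uM top final concentration.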
Of the large screens only hits and unclear results are named; the others gave an inactive call. Shown is part of a subset that was picked to be rich in hits.

CC(C)c1nc2c(c(-c3ccc(O)cc3)n1)CN(C(=O)c1ccc(C(F)(F)F)cc1)CC2	none
OC[C@@H]1CN(C2CCCC2)C[C@H]1c1nc(-c2cccnc2)no1	none
O=C(Nc1sc2c(c1C(=O)Nc1ccccc1)CCC2)c1ccc(Br)cc1	none
CCc1ccc(-n2c(=O)c3cccnc3n2CC(=O)NCc2ccc(F)cc2)cc1	none
COCCNC(=O)C[C@@H]1c2nc(NC(=O)c3ccco3)sc2C[C@@H]2[C@](C)(CO)[C@H](O)CC[C@]21C	none
Cc1nnc2n1CCC(NC(=O)Cc1c[nH]c3ccccc13)CC2 (configuration not stated)	none
O=C(NC1CCCCC1)[C@@H]1C[C@@H](O)CN1C1CCN(C(=O)c2cccnc2)CC1	none
CCOc1ccc(-n2nc3ccc(NC(=O)COc4ccccc4)cc3n2)cc1	none
O=C(NCc1ccc2nonc2c1)[C@@]12CNC[C@@H]1CN(C1CCCC1)C2	Pf Dd2 growth 7.9µM
Cc1cccc(NC(=O)c2c(NC(=O)c3ccccc3)sc3c2CCCC3)c1	none
COC(=O)C1=C(C)N=C2SC=C(CC(=O)NCc3ccccc3)N2C1c1ccccc1F (configuration not stated)	none
Cc1ccc(S(=O)(=O)c2cn(Cc3ccc(F)cc3)c3cc(N4CCCC4)c(F)cc3c2=O)cc1	none
CC1(C(=O)N2CCC(c3ccccc3)CC2)CCc2cnc(N3CCOCC3)nc21 (configuration not stated)	none
COc1cccc(N2C(=O)NC(=NC3CCCCC3)C23CCCN(C(=O)c2ccc(C(F)(F)F)cc2)C3)c1 (configuration not stated)	none
CCn1ccc2cc(S(=O)(=O)N3CCC(C(=O)NCCc4ccccc4)CC3)ccc21	none
CCN1c2cc(C(=O)Nc3cccc(OC(F)(F)F)c3)ccc2C(=O)N2CCCCC21 (configuration not stated)	Pf Dd2 growth 4.5µM
Cc1ccc(C)c(CNC(=O)CCc2conc2-c2cccc(F)c2)c1	none
Cc1cccc(-n2ncc(C(=O)N3CCN(Cc4ccccc4)CC3)c2C2CCN(C(=O)OC(C)(C)C)CC2)c1	Pf Dd2 growth 7.94µM
CCC(CC)C(=O)Nc1ccc([C@@H](O)[C@H]2COCC(=O)N2Cc2ccccc2)cc1	none
c1cc2c(cc1CN1CCOCC1)CNCCO2	Pf Dd2 growth 7.94µM
CC(C)CNc1ccc2c(n1)C(C)(C(=O)NC1CC1)CN(Cc1ccccc1)C2 (configuration not stated)	none
CCn1cc(S(=O)(=O)c2ccccc2)c(=O)c2cc(F)c(F)cc21	none
COc1ccc(NC(=O)[C@@H]2C[C@H](c3ccc(F)cc3)N(Cc3csc(C)n3)C2)cc1	none
N#Cc1ccc(CN2CC[C@H](c3nnc(-c4ccccc4F)o3)C2)cc1	none
Cc1coc2c(C)c3oc(=O)c(CCC(=O)NCCc4ccc(Cl)cc4)c(C)c3cc12	none
COc1cccc(NC(=O)c2sc3nc(C)c(C(=O)Nc4ccc(C)cc4C)c(-c4cccs4)c3c2N)c1	Pf Dd2 growth 1.26µM
O=C(NCC12CCC=C1N(CC1CC1)C(=O)CC2)c1nccc2ccccc12 (configuration not stated)	none
Cc1ccc(NC(=O)c2c(C)oc3ccc(O)c(CN4CCCCCC4)c23)c(C)c1	Pf Dd2 growth 1.1µM
Cc1ccc(CNC(=O)N2CC(Oc3cccc(-c4nc(C)no4)c3)C2)cc1	none
COc1ccc(-c2noc(-c3cccn3CC(=O)Nc3ccc(C)c(C)c3)n2)cc1F	none
Cc1cc(C)cc(-n2c(SCC(=O)Nc3ccc4c(c3)OCCO4)nc3c([nH]c4ccccc43)c2=O)c1	none
CC(=O)N1CCc2nc(C)nc(-c3ccc(Cl)cc3)c2CC1	none
O=C(CN1C(=O)NC(c2ccc(Cl)cc2)C2=C1COC2=O)Nc1ccc(C(F)(F)F)cc1 (configuration not stated)	none
CCCSc1nnc2n(-c3ccc(OC)cc3)c(=O)c3c4c(sc3n12)COC(C(C)C)C4 (configuration not stated)	Pf Dd2 growth 10µM
Cc1nc(CN2C(=O)OC3(CCN(C(=O)Cc4ccc(O)cc4)CC3)C2(C)c2ccccc2)cs1 (configuration not stated)	none
O=C(Cn1ccn2nc3c(c2c1=O)CCCC3)NC1CCCC1	none
O=C(c1ccc2c(c1)OCO2)N1CCN(C2CCNCC2)C(=O)C1	none
Cc1cc(C)n(-c2nnc(Nc3cc(Cl)ccc3C)c3ccccc23)n1	none
CCO[C@H]1CN(C(=O)c2ccc(OC)c(N3CCOCC3)c2)C[C@@H]1O	none
Cc1cccc(C)c1NC(=O)Cn1c(=O)n(Cc2ccccc2)c(=O)c2c(C)c(C(=O)N(C)C)sc21	Pf Dd2 growth 8.9µM
O=C1CCN(Cc2ccncc2)CCCC(C(=O)NCc2cccnc2)CCN1 (configuration not stated)	none
O=C(c1cccnc1)N1CCC(Oc2cccnc2)C1 (configuration not stated)	none
COCc1cc(C[C@@H]2C[C@H](NC(=O)COc3ccccc3)C2(C)C)no1	none
Cc1ccc2nc(-c3cc(NC(=O)c4ccc5c(c4)OCCO5)ccc3Cl)oc2c1	none
CC(C)Oc1ccc2c(NC(=O)C3CCOCC3)nn(CC(F)(F)F)c2c1	none
Cc1cc2nc3n(c(=O)c2n1CC(=O)Nc1cccc(C(F)(F)F)c1)CCC3	none
CN(C)c1ccc(C(=O)N2CCCC(COc3ccccc3C(=O)N3CCCC3)C2)cc1 (configuration not stated)	Pf Dd2 growth 6.31µM
CCOC(=O)c1c(C)oc2ncnc(NCCc3ccccc3)c12	none
COc1ccc(C2Cn3cnc(C(=O)N4CCC(C(=O)Nc5ccc(C)cc5C)CC4)c3CO2)cc1 (configuration not stated)	none
CCOc1ccc(Nc2c(S(=O)(=O)c3ccc(C)cc3)cnc3ccc(OC)cc23)cc1	none
CC(=O)Nc1ccccc1-c1c(C)nn2c1N(Cc1ccccc1)CCC2	none
COc1ccc(C2Cn3nnc(-c4nc(-c5cccc(C(F)(F)F)c5)no4)c3CO2)cc1 (configuration not stated)	none
CC1(c2ccccc2)N(Cc2ccccc2F)C(=O)OC12CCN(C(=O)c1cnccn1)CC2 (configuration not stated)	none
COc1ccc(CN2CCN3C(=O)N(C4CCOCC4)C[C@H]3C2)cc1	none
CCNC(=O)N(C1CC1)C1CCOC2(CCN(C(=O)C3(c4ccccc4)CC3)CC2)C1 (configuration not stated)	none
COc1ccccc1-c1cccc(COc2ccc3c(cnn3CC[S+](C)(=O)[O-])c2)c1	none
COC(=O)COCC(=O)NC[C@@H]1C=C(C)[C@H](CC(=O)NCc2ccc(F)cc2)C[C@H]1C(C)C	none
COc1ccc2cc1Nc1ccc(cc1)C[C@H](NCc1ccc(C)o1)C(=O)N(C)[C@@H](C(=O)NCc1ccccc1)C2	Pf Dd2 growth 0.891µM
COc1ccc(CNC(=O)[C@@H]2Cc3nc[nH]c3CN2Cc2ccc(Cl)cc2)cc1	Pf Dd2 growth 13µM
COc1cccc(C(=O)N2CCC3(CC2)N=C(c2ccc(C)cc2)NO3)c1	none
CCOC(=O)c1[nH]c(C)c(CCC(=O)NCc2cccc(Cl)c2)c1C	none
Cc1ccccc1-c1nc(-c2c(C)noc2C)cc2cc(CN(C)C)oc12	none
CC(=O)N[C@H]1C[C@@H](Cc2cc(CN(C)C)on2)C1(C)C	none
CCN(CC)CCCNC(=O)Cc1csc2nc(-c3ccc(Cl)cc3)cn12	Pf Dd2 growth 8.91µM
COC(=O)CSc1nnc2n(-c3ccccc3)c(=O)c3c4c(sc3n12)COC(C(C)C)C4 (configuration not stated)	none
Oc1ccccc1CN1CCNc2cnc(Nc3ccccc3)cc2C1	none
CC(C)NC(=O)Cc1csc2nc(-c3ccccc3)cn12	none
O=C(NC1CC1)c1ccccc1OC1CN(Cc2ccc(F)cc2Cl)C1	none
COc1ccc(C(=O)c2cnc3ccc(C)cc3c2S(=O)(=O)c2ccccc2)cc1	Pf Dd2 growth 11.2µM
NS(=O)(=O)c1ccc(C(=O)N2CCC3(CC2)Nc2ccccc2NC3=O)cc1	none
Cc1cccc(Oc2coc3cc(OCC(=O)NC4CCCCC4)ccc3c2=O)c1	Pf Dd2 growth 10µM
COC(=O)CN1C(=O)[C@@H]2C[C@@H](O)CN2C2(CN(Cc3ccccc3Cl)C2)C1=O	none
Cc1cc(C)n(CCCN(C)C(=O)C2CC3(CCNCC3)CN2)n1 (configuration not stated)	none
CC(C)(O)CCc1cccc(C(=O)NCc2ccccc2Cn2cccn2)c1	none
